According to PubChem BioAssay AID493185 (National Center for Advancing Translational Sciences (NCATS), 2011):
The source made the active and inactive calls. Entries that show only a call come without a potency. Calls come from the whole dose curve; as a rule, active = well fitted activation curve with a large enough effect; inconclusive = small, poorly fitted or top-dose-only effect; inactive = no such curve, though single readings can be large or run the other way.
Potency is the fitted concentration of half-maximal effect.

Assay: Counterscreen for Identifying a Potential Treatment of Ataxia-Telangiectasia: Hit Validation
Conditions: cell-free AlphaLISA/AlphaScreen artifact counterscreen, PBS only, no cells; series mostly up to 76.9 µM
In short: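 Cell-free AlphaLISA counterscreen: compounds (up to 76.7 uM final) in PBS with detection mix of anti-pKAP1 and anti-KAP1 antibodies on donor/acceptor beads plus lysis buffer, incubated 6 hr at 25C before AlphaScreen read.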
With Fc1ccc(C2=NOC(c3nnc(-c4ccccc4)o3)C2)cc1 (centres undefined) the Potency was “inactive”. In the case of C=Cc1c(C)c2cc3[nH]c(cc4nc(cc5nc(cc1[nH]2)C(C)=C5CCC(=O)O)C(CCC(=O)O)=C4C)c(C)c3C=C, the Potency is reported as 29.2 µM (active). With CCOC(=O)N1CCC(NC(=O)C2CCN(S(=O)(=O)c3cccc4cccnc34)CC2)CC1 the Potency was “inactive”. For CCC(C)N1C(=S)SC(C)(C)C1N(O)C(=O)NC1CCCCC1 (centres undefined), the Potency was “inactive”. With CC(C)C1CC(CCN)(c2ccccc2)CCO1 (centres undefined) the Potency was “inactive”. With OC(COC(c1ccc(F)cc1)c1ccc(F)cc1)CN1CCCC1 (centres undefined) the Potency was “inactive”. With CC1(C)CC2(CCO1)OC(=O)CC2C(=O)Nc1c(Cl)cccc1Cl (centres undefined) the Potency was “inactive”. In the case of Cn1cc(/C=N/NC(N)=S)c2ccccc21, the Potency is reported as “inactive”. With CCOC(=O)c1ccc(-n2c(C)nc3ccc(Br)cc3c2=O)cc1 the Potency was “inactive”. With CC1=NN(C(C#N)c2ccc([N+](=O)[O-])cc2)C(C)(C)C1 (centres undefined) the Potency was “inactive”. In the case of CCOC(=O)Cn1c(-c2ccccc2)cc(SC)c(C#N)c1=O, the Potency is reported as “inactive”. For COc1ccc(-n2c(C)cc(=O)[nH]c2=O)cc1, the Potency was “inactive”. In the case of O=C(CSc1nnc(CNC(=O)c2ccccc2)o1)NCCc1ccccc1, the Potency is reported as “inactive”. For O=C1C2C3C=CC(CC3)C2C(=O)N1c1cccc(Br)c1 (centres undefined), the Potency was “inactive”. In the case of CNC(=S)N(CCc1c(C)[nH]c2ccc(Cl)cc12)Cc1cccnc1, the Potency is reported as “inactive”. For O=C(CSc1ccccn1)N/N=C/C=C/c1ccccc1, the Potency was “inactive”. In the case of COc1cc(/C=N/NC(=O)c2c(C)nc3ccc(Cl)cn23)cc(OC)c1OC, the Potency is reported as 58.2 µM (active). In the case of COc1ccccc1NC(=O)C1CCCN(S(=O)(=O)c2ccc(-n3cnnn3)cc2)C1 (centres undefined), the Potency is reported as “inactive”. In the case of COc1ccc(-c2csc(-c3ccc(O)cc3)n2)cc1, the Potency is reported as “inactive”. With CCn1c(N2CCN(CC(=O)c3c[nH]c4ccccc34)CC2)nc2c1c(=O)[nH]c(=O)n2C the Potency was “inactive”. In the case of Cc1ccc(C)c(-n2c(SCC(=O)NC(C(=O)O)C(C)C)nnc2-c2cccc(Cl)c2)c1 (centres undefined), the Potency is reported as “inactive”. In the case of CC(C)OP(=O)(OC(C)C)C(O)c1ccc(N(C)C)cc1 (centres undefined), the Potency is reported as “inactive”. For OC1(CC#CCN2CCCCC2)c2ccccc2-c2ccccc21, the Potency was “inactive”. In the case of O=c1c(-c2ccc(Cl)cc2)c[nH]n1-c1ccccc1, the Potency is reported as “inactive”. For N#Cc1c(-c2ccccc2)cc(-c2ccccc2)[nH]c1=O, the Potency was “inactive”. For CCC[C@H]1CCCC/C=C\CCCC(=O)OCCN1C(=O)OC(C)(C)C, the Potency was “inactive”. With COc1ccc2c(c1)cc(C(=O)N[C@H](C(=O)N1CCC(C(=O)O)CC1)C(C)C)n2C the Potency was “inactive”. For CC1CCCC(C)N1C(=O)COC(=O)Cc1ccc(Cl)cc1 (centres undefined), the Potency was “inactive”. In the case of COc1ccccc1OC(=O)Nc1ccc(Cl)cc1, the Potency is reported as 6.54 µM (active). With O=C(CCCC(=O)N1CCCC1)N1CCCC1 the Potency was “inactive”. With O=C(O)CCCC(=O)N1N=C(c2ccccc2)CC1c1cccs1 (centres undefined) the Potency was “inactive”. With CCC(Oc1ccccc1)C(=O)N(C)CC(=O)N(CC(C)C)c1c(N)n(CC(C)C)c(=O)[nH]c1=O (centres undefined) the Potency was “inactive”. With O=C1C(Cl)=C(Nc2ccccc2)C(=O)c2ccccc21 the Potency was “inactive”. With C(=N\Nc1ccccn1)/c1c[nH]c2ccccc12 the Potency was “inactive”. With CC1CC(C)CN(C(=O)COC(=O)c2c[nH]c3ccccc23)C1 (centres undefined) the Potency was “inactive”. With CC(C)(CO)NC(=O)c1ccc2c(c1)C(=O)c1ccccc1-2 the Potency was “inactive”. In the case of COc1ccc(N2CCN(C(=O)c3cc4cc(Cl)ccc4[nH]3)CC2)cc1, the Potency is reported as “inactive”. In the case of Nc1ccc2ncccc2c1, the Potency is reported as “inactive”. In the case of CNC(=S)N(CCO)Cc1cc2cc3c(cc2[nH]c1=O)OCCO3, the Potency is reported as “inactive”.
